About 2,900 (47%) of roughly 6,200 compounds were called active. The set was probably picked from earlier hits. This is one part of the list. Values without a mark were called inactive. Cut-off read from the data, not from the text of the source: active = inhibition above about 50%; inactive = the rest.
Assay: Mycobacterium tuberculosis growth inhibition, primary screen (AID 1259343)
Details: inhibition: at 10 µM, active compounds read high; outcome: 10 uM

Structure (SMILES)	inhibition
CN(Cc1nc(COc2ccccc2)no1)CC1CCOCC1	29.5%
CC(NC(=O)c1ccc(Br)o1)C1CC2CCC1C2 (configuration not stated)	37.7%
COC(=O)c1ccc(CN(Cc2cccc(OC)c2OC)C2CC2)o1	83.8% (active)
CCN(CC)CCCC(C)NC(=O)c1cc(-c2ccc(OC)cc2)nc2cc(C(C)(C)C)nn12 (configuration not stated)	58.1% (active)
CCOC(=O)C1=C(COC(=O)c2ccc([N+](=O)[O-])s2)NC(=O)NC1C (configuration not stated)	21.7%
O=c1ccc2ccc(O)cc2o1	74% (active)
CCOC(=O)c1c(C)[nH]c(C(=O)OCC(=O)C23CC4CC(CC(C4)C2)C3)c1C	-59.8%
CCOc1cccc(OCCCOc2ccc(Cl)cc2C)c1	82.3% (active)
Fc1ccc(C2CCCN2Cc2nc(-c3ccc4c(c3)OCO4)no2)cc1 (configuration not stated)	62.2% (active)
COc1ccc(/C=C/c2nc3cc(C)ccc3s2)cc1O	23.6%
Cc1nc(C)c(CN2CCC(C(=O)Nc3ccc(-n4cccn4)cc3)CC2)nc1C	83.6% (active)
CC(C)c1ccc(C(N)=S)cc1	99.7% (active)
COc1ccc(NC(=O)CSc2nnc3ccccn23)c(OC)c1	81.5% (active)
Cc1cccc(C)c1OCC(O)Cn1cnc2ccc(Br)cc2c1=O (configuration not stated)	33.4%
CCCc1cc(=O)[nH]c(-n2nc(C)cc2NC(=O)c2cccc(F)c2)n1	100% (active)
CCN(C)CC1CCN(C(=O)CC2CCC(c3ccccc3)CC2)C1 (configuration not stated)	-3.03%
COc1c(Cl)cc(C(=O)NCC(c2cccc(F)c2)N(C)C)cc1Cl (configuration not stated)	-3.98%
CNC(=O)NC(=O)CCSC(C)c1nc(-c2ccc(C)c(F)c2)no1 (configuration not stated)	91.8% (active)
OCc1cc(-c2cc3ccccc3o2)on1	8.03%
Clc1ccc(CSc2nnc3nc[nH]n23)c(Cl)c1	90.4% (active)
Cc1cc(=O)n2[nH]c(C(F)(F)F)c(-c3ccc(Cl)cc3)c2n1	61.6% (active)
CCCCCCSc1nnc2[nH]c(=O)cc(N)n12	inactive

Structure (SMILES)	inhibition
CS(=O)(=O)Nc1ccc(/C=C/C(=O)NCCc2cccc(F)c2)cc1	52.3% (active)
S=c1nnc2c3ccccc3[nH]c2n1CCc1ccccc1	18%
c1csc(COc2ccc3c(C4CC4)noc3n2)c1	82.4% (active)
Clc1cccc(CSc2ncnc3c2nnn3Cc2ccccc2)c1	-28%
O=C(NS(=O)(=O)c1ccccc1F)c1ccc2c(c1)OCO2	98.4% (active)
CC(C)Cc1noc(-c2ccc(-c3ccc4c(c3)OCCO4)nc2)n1	3.86%
c1ccc(OCc2noc(COc3ccc4ncccc4c3)n2)cc1	64.9% (active)
CC(C)NC(=O)CC1(C(=O)Nc2ccc(-c3ccccc3)cc2)CCCC1	91.1% (active)
COc1cc(C=NN=c2sc3ccccc3n2C)cc(Br)c1O	10.7%
Nc1ccc2oc(=O)ccc2c1	77.1% (active)
CC(C)Oc1ccc2c(=O)cc(-c3ccccc3)oc2c1	58.7% (active)
O=C1c2cccc([N+](=O)[O-])c2C(=O)N1CNc1ccc(Cl)c(Cl)c1	45.5%
CN(CCOc1ccc(F)cc1)Cc1nc2cc(Cl)ccc2c(=O)[nH]1	-0.34%
CN(Cc1cccc(-n2cccn2)c1)Cc1nc(Cc2ccccc2Cl)no1	inactive
COc1cccc(Nc2nc(C(N)CCc3ccccc3)cs2)n1 (configuration not stated)	82.2% (active)
CCOC(=O)Cn1c(=NC(=O)c2cc(C)no2)sc2cccc(F)c21	49.7%
Cn1nnnc1SCc1ccc(Cl)c(Cl)c1	37.6%
Cc1cc(NC(=O)C2CC2)sc1C(=O)n1ccnc1	48.7%
CC(c1ccco1)N(C)C(=O)NCCc1cc(F)ccc1F (configuration not stated)	21.2%
CN(Cc1nc(COc2ccccc2)no1)CC1(c2ccccc2)CC1(C)C (configuration not stated)	42.2%
CCCc1nc(N2C[C@@H]3[C@H](C2)[C@H]2CC[C@@H]3O2)no1	-30.4%
O=C(c1cc(-c2cccs2)on1)N1CCCC1	51.3% (active)

Structure (SMILES)	inhibition
CCN(CC)c1ccc(/C=C2\SC(=S)N(NC(=O)c3ccc(OC)cc3)C2=O)cc1	8.8%
Cc1ccc(-c2csc3nc[nH]c(=S)c23)cc1C	31.2%
N#CCSc1nnc(-c2ccc3c(c2)OCO3)o1	97.5% (active)
CN1CCc2c(sc(NC(=O)CS(=O)(=O)c3ccccc3)c2-c2nc3ccccc3s2)C1	25.4%
FC(F)Oc1ccc(N=C2SCC3CCCCN23)cc1 (configuration not stated)	82.4% (active)
C=CCN(C)C(=O)c1coc(COc2ccc3ccc(OC)cc3c2)n1	65.1% (active)
O=C(C1CCC1)N1CCC(CCc2ccc(-c3ccccc3)cc2)CC1	44.8%
COc1ccc(CC(=O)Nc2cc(-c3cccs3)nn2-c2nc(C)c(C)c(=O)[nH]2)cc1	99.9% (active)
CCc1c(C)nc(-n2nc(C)cc2NC(=O)c2ccccc2SC)[nH]c1=O	100% (active)
CCc1cc(=O)[nH]c(-n2nc(C)cc2NC(=O)c2ccccc2[N+](=O)[O-])n1	101% (active)
O=C(c1cc(Br)c[nH]1)N1CCC(Nc2ccc(F)cc2)CC1	1.55%
CCOc1ccc(NC(=O)COC(=O)c2ccc(Cl)cc2O)cc1	94.7% (active)
c1ccc(-c2nc3cc4ccccc4cc3[nH]2)nc1	17.5%
COc1cccc(-c2ccccc2NC(=O)C2CCN(Cc3cnc(C)nc3)CC2)c1	33%
COc1ccc2oc(=Nc3cccc(C#N)c3)c(-c3nc4ccccc4[nH]3)cc2c1	-9.36%
O=C(O)COc1ccc2cc(Br)ccc2c1	78.5% (active)
O=c1c2cc(-c3cccs3)nn2ccn1Cc1nc(-c2ccccc2)no1	4.57%
O=C(Cc1cc(-c2cc3ccccc3o2)on1)N1CCCc2ccccc21	66.9% (active)
Brc1ccc(OCCOc2cccc(-n3cnnn3)c2)cc1	69.1% (active)
CN(C)C(=O)N1CCC(C(=O)Nc2ccc(Oc3ccccc3)cc2)CC1	81.9% (active)
NCCc1cccc(OCCCc2ccccc2)c1	57.2% (active)
N#CC(=Cc1ccc(O)cc1)c1ccc([N+](=O)[O-])cc1	27.9%

Structure (SMILES)	inhibition
Cc1cc(N2CCCCC2)nc(Nc2ccc(NS(=O)(=O)c3ccc4nc(C)sc4c3)cc2)n1	25.5%
Fc1ccccc1Cc1noc(CN2CC[C@@H]3CCCC[C@H]3C2)n1	74.6% (active)
COc1ccc(C(=O)NC2CC(C)(C)Cc3occc32)cc1 (configuration not stated)	-1.78%
CN(Cc1cnccn1)c1ccc(-c2nc(-c3cccc(Cl)c3)no2)cn1	80.1% (active)
COc1ccc(CN(C)C(=O)Nc2ccc(C)cc2)c(OC)c1	-33.2%
O=c1cc2c(nn1Cc1ccc(Br)cc1F)CCCC2	-5.6%
CC[N+](CC)=c1ccc2nc3c(cc(N)c4ccccc43)oc-2c1	102% (active)
CCCCCCc1ccc(C(=O)Nc2ccc(-n3nc(OC)nc3-c3ccc4c(c3)OCO4)cc2)cc1	56.7% (active)
Nc1nnc(SCC(=O)c2ccc(OCc3ccccc3)cc2)s1	86.1% (active)
O=C(OCC(=O)N(C1CCCCC1)C1CCCCC1)c1ccc([N+](=O)[O-])o1	-1.53%
CNC(=O)c1sc(N2CCN(c3ccccc3F)CC2)nc1C	33.2%
COc1ccc(-c2cc(N)ccc2OC(F)F)cc1	34.9%
O=C(CC1C[C@@H]2CC[C@H]1C2)N1CCc2c(cnn2-c2ccccn2)C1 (some centres not stated)	49.8%
Cc1n[nH]c(C)c1N=Nc1ccc(Br)cc1	104% (active)
CCNC(=S)NN=Cc1ccco1	1.13%
COc1ccc(/C=C2\C=C(c3ccccc3)N(c3ccc4ccccc4c3)C2=O)cc1	74.9% (active)
COC(=O)C1CCN(C(=O)COc2ccc3ccccc3c2Br)CC1	-1.48%
O=C(NCc1cccs1)c1cc(Br)ccc1F	83.2% (active)
CCOC(=O)c1c(C)c(C(=O)NCCC(C)C)c(C)n1Cc1ccccc1	56.4% (active)
Cc1ccc(Cl)cc1NC(=O)CN1CCc2ccccc2C1	91.4% (active)
CCOc1ccc(Cn2c(=O)oc3ccccc32)cc1	68.1% (active)
O=C(C1COc2ccccc2O1)N1CCc2onc(-c3cccc(F)c3)c2C1 (configuration not stated)	10.6%

Structure (SMILES)	inhibition
CN(CC1Cc2ccccc2O1)C(=O)Nc1nc(-c2ccccc2)ns1 (configuration not stated)	4.41%
Fc1ccc(OCc2nnc3sc(C4CC4)nn23)cc1	67% (active)
Cc1cc(=O)[nH]c(-n2nc(C)cc2NC(=O)c2snnc2C)n1	99.6% (active)
O=S(=O)(c1cc(Br)ccc1Br)N1CCC1c1ccccc1 (configuration not stated)	77.1% (active)
COc1cccc(Nc2nccc3c2cc(-c2ccc(N(C)C)cc2)n3C)c1	81.2% (active)
CCc1cc2c(N3CCCCC3)ncnc2s1	46.7%
CCc1cc(=O)[nH]c(-n2nc(C)cc2NC(=O)C23CC4CC(CC(C4)C2)C3)n1	93.6% (active)
O=c1cc(O)c2sc3nc(C4CC4)cc(C(F)(F)F)c3c2[nH]1	38.2%
Cc1ccc(Cc2nc(CSCCc3ccccc3)cs2)cc1	63.4% (active)
Cc1cc(OCC(=O)Nc2ncn[nH]2)c(C)cc1Br	71.5% (active)
CCN(CC)c1ccc(CN(C)S(=O)(=O)c2ccc(F)cc2)cc1	33.5%
O=C(NC1CCCC1)c1ccc(Br)o1	-20.8%
O=c1c(Cl)cc(C(F)(F)F)cn1Cc1coc(-c2cccs2)n1	25.7%
CCc1cc(=O)[nH]c(-n2nc(C)cc2NC(=O)c2cc(Cl)ccc2OC)n1	102% (active)
Cc1cc(C)c(C)c(S(=O)(=O)Nc2ccc(F)cc2)c1C	31.6%
O=C(NCCC(=O)N1CCCC1)c1ccc(-c2ccc(Cl)cc2)o1	86.7% (active)
Cc1ccccc1-c1cnnc(NCCCn2ccc3ccccc32)n1	32.6%
CC(NS(=O)(=O)CC1CCCCC1)c1cc2ccccc2o1 (configuration not stated)	91.2% (active)
N#Cc1c(C(F)(F)F)cc(=O)n2c1[nH]c1ccccc12	101% (active)

— PubChem BioAssay AID1259343 (VanderVen Lab, College of Veterinary Medicine, Cornell …, 2017)
